miR-21 act = qHTS Assay for Modulators of miRNAs and/orActivators of miR-21; Potency, µM (top dose mostly 38.3 µM), usual class: activators; HeLa miR-21 FLuc reporter, luciferase, 48 h; AID 2288, 2010; 340,000 tested, under 10 active;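 also: miR-21 action dims this reporter so a rising signal means less miR-21 action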
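Compounds were titrated across several concentrations (up to approximately 40 uM) and incubated 48 hours with HeLa miR-21-FLuc reporter cells (miR-21 target sequence downstream of FLuc, endogenous miR-21). Readout was firefly luciferase luminescence after lytic detection reagent.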
Lamin A splicing = qHTS Assay for Modulators of Lamin A Splicing; Potency, µM (titrated, usually from 46.1 µM), hits mostly inhibitors; AID 1487, 2009; actives 0.01% (n = 200,000); HeLa LMNA splicing GFP/RFP minigene ratio, 48 h; active = well fitted inhibition curve with a large enough effect in the signal ratio, with a control signal flat, not every such curve was filed as active; inconclusive = small, poorly fitted or top-dose-only effect, or effect the other way, or a change in a side signal; the % refers to the signal ratio
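S3 HeLa stable clones carrying a lamin A-EGFP splicing minigene plus DsRed2 were seeded at 600 cells/well in Opti-MEM with 2% FBS, pin-dosed and incubated 48 h at 37°C. Acumen cytometry (488 nm) gave the GFP/RFP total-intensity ratio.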
G9a block = qHTS Assay for Inhibitors of Histone Lysine Methyltransferase G9a; Potency, µM (top dose mostly 102 µM), actives largely listed as inhibitors; Histone-lysine N-methyltransferase EHMT2 (Homo sapiens), Q96KQ7; actives 8.8% (n = 350,000); G9a H3K9 monomethylation, AlphaScreen, 2 h; AID 504332, 2011; also: nearly all actives have a fitted effect of over 75% in size
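Methyltransferase reactions run at room temperature for 2 h (20 nM enzyme, 500 nM biotin-H3K9 peptide, 20 uM SAM) after a 15 min compound preincubation; product detected by AlphaScreen beads and anti-H3K9me1 antibody.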
ALDH1A1 block = qHTS Assay for Inhibitors of Aldehyde Dehydrogenase 1 (ALDH1A1); Purified ALDH1A1, NADH fluorescence, propionaldehyde substrate; Aldehyde dehydrogenase 1A1 (Homo sapiens), P00352; actives 7.3% (n = 220,000); Potency, µM (highest dose often 75.3 µM), hits mostly inhibitors; active = well fitted inhibition curve with a large enough effect, not every such curve was filed as active; inconclusive = small, poorly fitted or top-dose-only effect, or another doubt; inactive = no such curve, though single readings can be large or run the other way
Target sequence (P00352 whole entry, looked up): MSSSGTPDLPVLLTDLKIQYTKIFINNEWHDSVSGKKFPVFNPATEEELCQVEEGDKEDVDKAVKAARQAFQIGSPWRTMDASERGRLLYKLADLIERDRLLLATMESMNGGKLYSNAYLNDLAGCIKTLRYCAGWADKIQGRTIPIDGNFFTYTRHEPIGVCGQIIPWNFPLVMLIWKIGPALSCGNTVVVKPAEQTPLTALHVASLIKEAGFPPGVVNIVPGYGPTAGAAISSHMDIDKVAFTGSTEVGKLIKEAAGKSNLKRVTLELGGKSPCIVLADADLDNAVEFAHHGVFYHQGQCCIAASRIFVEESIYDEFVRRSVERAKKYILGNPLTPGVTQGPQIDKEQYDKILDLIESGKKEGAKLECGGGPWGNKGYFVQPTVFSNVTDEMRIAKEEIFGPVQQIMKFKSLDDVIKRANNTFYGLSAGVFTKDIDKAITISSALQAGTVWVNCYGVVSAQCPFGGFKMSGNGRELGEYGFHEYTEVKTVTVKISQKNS
KDM4E inh = qHTS Assay for Inhibitors of Human Jumonji Domain Containing 2E (JMJD2E) | Potency, µM (highest dose often 57.1 µM), hits mostly inhibitors | Lysine-specific demethylase 4E (Homo sapiens), B2RXH2 | JMJD2E catalytic domain, FDH-coupled NADH fluorescence (FDH is formaldehyde dehydrogenase) | AID 2147, 2009 | actives 1.6% (n = 230,000); active = well fitted inhibition curve with a large enough effect, not every such curve was filed as active; inconclusive = small, poorly fitted or top-dose-only effect, or another doubt; inactive = no such curve, though single readings can be large or run the other way; also: nearly all actives have a fitted effect of over 50% in size
Sfp PPTase inh = qHTS Assay for Inhibitors of Bacillus subtilis Sfp phosphopantetheinyl transferase (PPTase). 4'-phosphopantetheinyl transferase ffp (Bacillus subtilis), Q9F4F7. Biochemical Sfp PPTase activity, qHTS. Potency, µM, usual class: inhibitors. actives 3.5% (n = 310,000);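 also: the enzyme is Sfp with the accession as filed and its product quenches rhodamine fluorescence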
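After 15 min at room temperature with compound, 15 nM Sfp received 5 uM rhodamine-CoA plus 12.5 uM BHQ-2-ybbR (50 mM Hepes pH 7.6, 10 mM MgCl2). Rate came from the fluorescence difference over 30 min, ex 525/em 598 nm.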
Of the large screens only hits and unclear results are named; the others gave an inactive call. Hits are enriched below; roughly 13% of the tested compounds scored in any of these assays. Unless noted, calls follow the shape of the dose curve; as a rule, active = well fitted curve in the direction sought with a large enough effect; inconclusive = small, poorly fitted or top-dose-only effect, or another doubt; inactive = no such curve, though single readings can be large; an effect the other way counts as inactive or inconclusive.

CCN(CC)CCN(C(=O)CCS(=O)(=O)c1ccccc1)c1nc2cc(OC)c(OC)cc2s1	G9a block 17.8µM, Sfp PPTase inh inconclusive (no result: Lamin A splicing, ALDH1A1 block, KDM4E inh)
CC(=O)n1cc([C@@H]2C=C(C(=O)NCc3ccccc3)O[C@H](OCCCCO)C2)c2ccccc21	KDM4E inh 16µM (no result: Lamin A splicing, G9a block)
CCOC(=O)/C=C/C(=O)Nc1ccc(S(=O)(=O)N(C)c2ccccc2)cc1	G9a block 44.7µM, ALDH1A1 block 25.1µM (no result: Lamin A splicing)
NC(=S)N/N=C/c1coc2ccc(O)cc2c1=O	G9a block inconclusive, ALDH1A1 block inconclusive, Sfp PPTase inh 1.58µM (no result: Lamin A splicing)
CC(=O)c1ccc(NC(=O)CNc2cc(S(=O)(=O)N3CCOCC3)ccc2N2CCCC2)cc1	G9a block 35µM (no result: miR-21 act, Lamin A splicing, ALDH1A1 block, KDM4E inh, Sfp PPTase inh)
COc1ccc(NC(=O)COc2ccccc2C)cc1S(=O)(=O)N1CCCCC1	G9a block 50.1µM (no result: miR-21 act, Lamin A splicing, ALDH1A1 block, KDM4E inh, Sfp PPTase inh)
CCN1CCN(S(=O)(=O)c2ccc(Cl)c(C(=O)Nc3ccccc3N3CCCCC3)c2)CC1	G9a block 40µM (no result: miR-21 act, Lamin A splicing, ALDH1A1 block, KDM4E inh, Sfp PPTase inh)
COc1cc(Cl)c(NC(=O)c2cc3ccccn3n2)c(OC)c1	none (no result: Lamin A splicing, ALDH1A1 block, KDM4E inh, Sfp PPTase inh)
N#Cc1c(-c2ccco2)cc(C2CC2)nc1N	G9a block 14.1µM, ALDH1A1 block inconclusive, KDM4E inh inconclusive, Sfp PPTase inh 31.6µM
CCN(CC(=O)Nc1ccc(NC(C)=O)cc1)C(=O)c1ccccc1SCc1c(C)noc1C	G9a block 39.8µM (no result: miR-21 act, Lamin A splicing, ALDH1A1 block, KDM4E inh, Sfp PPTase inh)
O=C(CN1CCCc2ccccc21)NC(=O)NCc1ccccc1	none (no result: Lamin A splicing, ALDH1A1 block)
CCOc1ccc(NC(=S)Nc2ccc(OCc3ccccc3)cc2)cc1	none
CCc1ccc(O)c(C(=O)c2cnc3cc(-c4ccc(C)cc4)nn3c2)c1	none (no result: Lamin A splicing, ALDH1A1 block, KDM4E inh, Sfp PPTase inh)
CC1CCN(S(=O)(=O)c2ccc(NC(=S)NC(=O)c3ccc(Cl)cc3)cc2)CC1	ALDH1A1 block 3.98µM
NC(=O)c1ccccc1NS(=O)(=O)c1ccc(S(=O)(=O)N2CCCC2)cc1	none (no result: miR-21 act, Lamin A splicing, ALDH1A1 block, KDM4E inh, Sfp PPTase inh)
CNC(=O)CCCN1C(=O)CCn2nc(-c3cn(C)c4ccccc34)cc21	Lamin A splicing inconclusive (no result: ALDH1A1 block, KDM4E inh, Sfp PPTase inh)
CCn1c(CN2CCN(C)CC2)nc2cc(NC(=O)c3cc(OC)c(OC)c(OC)c3)ccc21	G9a block inconclusive (no result: ALDH1A1 block, KDM4E inh, Sfp PPTase inh)
CSc1ccc(S(=O)(=O)Nc2ccc3c(c2)OCCO3)cc1	Lamin A splicing inconclusive, ALDH1A1 block 15.8µM
COc1ccc(NC(=O)CN(C)Cc2c(F)cccc2Cl)cc1S(=O)(=O)N1CCCCC1	ALDH1A1 block 28.2µM (no result: Lamin A splicing)
Cc1ccc(NC(=O)C2CCN(S(=O)(=O)c3ccc4c(c3)OCCO4)CC2)nc1	none (no result: miR-21 act, Lamin A splicing, ALDH1A1 block, KDM4E inh, Sfp PPTase inh)
O=C(CN(Cc1ccccc1)C1=NCCS1)c1ccccc1	G9a block 50µM
CCOC(=O)N1CCc2c(sc(NCc3ccc(OC)c(OC)c3OC)c2C(=O)Nc2ccc(OC)cc2OC)C1	G9a block 7.08µM (no result: ALDH1A1 block, KDM4E inh, Sfp PPTase inh)
CCOC(=O)c1sc(NC(=O)CSc2ncn[nH]2)c(C#N)c1C	G9a block inconclusive
N#CC1(C#N)CC(C=O)=C(N)C1(C#N)CC(=O)C12CC3CC(CC(C3)C1)C2 (configuration not stated)	Lamin A splicing inconclusive, G9a block inconclusive, ALDH1A1 block 17.8µM
O=C1CC(N2CCN(c3ccc(O)cc3)CC2)C(=O)N1c1ccc2c(c1)OCO2 (configuration not stated)	G9a block 16µM, ALDH1A1 block inconclusive, KDM4E inh inconclusive, Sfp PPTase inh 40µM
COc1ncc2nc(-c3cn(C)c4ccccc34)c(=O)n(CCc3ccccc3)c2n1	none (no result: miR-21 act, KDM4E inh)
O=C(C[n+]1cc(-c2ccccc2)n2c1CCCCC2)c1ccc(Br)cc1	G9a block 50µM
O=C(O)/C=C/C(=O)Nc1ccc(OC(F)F)cc1	ALDH1A1 block inconclusive
CCSc1nc(-c2ccccc2OC)nc2c1Cc1c(CO)cnc(C)c1O2	none (no result: Lamin A splicing, ALDH1A1 block, KDM4E inh, Sfp PPTase inh)
CC(NC(=O)CNC(=O)c1ccccc1Br)c1cccs1 (configuration not stated)	none (no result: miR-21 act, Lamin A splicing, ALDH1A1 block, KDM4E inh, Sfp PPTase inh)
O=C(CN1CCc2ccccc21)NC(=O)NCc1ccccc1	G9a block 31.6µM, ALDH1A1 block 7.08µM
O=C(Nc1ccccc1Cl)c1ccc2c(=O)n3c(nc2c1)CCC3	none (no result: miR-21 act, Lamin A splicing, ALDH1A1 block, KDM4E inh, Sfp PPTase inh)
Cc1c(N2C(=O)/C(=C\c3ccc(N(C)C)cc3)N(C)C2=S)c(=O)n(-c2ccccc2)n1C	G9a block 40µM, ALDH1A1 block 4.5µM
C=CCNCCOc1cccc(Br)c1	G9a block inconclusive
O=C(CSc1ccc2nnc(-c3ccc(Cl)cc3)n2n1)N1CCCC1	G9a block 35.5µM
COc1ccc(NC(=S)Nc2cccnc2)c(OC)c1	G9a block 50.1µM, ALDH1A1 block inconclusive (no result: Lamin A splicing)
NC(=S)N/N=C/c1coc2ccc(Br)cc2c1=O	none (no result: Lamin A splicing, ALDH1A1 block)
Cc1ccc2cc3cc(C(=O)N4CCN(c5ccccc5)CC4)sc3nc2c1	none (no result: Lamin A splicing, ALDH1A1 block, KDM4E inh, Sfp PPTase inh)
CCn1nnnc1SCC(=O)N1CCN(c2ccccc2)CC1	G9a block inconclusive (no result: Lamin A splicing, ALDH1A1 block)
S=C(Nc1ccccc1Cl)N(Cc1ccccc1)Cc1cccnc1	none (no result: Lamin A splicing)
CCOC(=O)c1sc(NC(=O)CSc2ccccn2)c(C#N)c1C	ALDH1A1 block 25.1µM
O=c1nc2ccccn2c2ccc(S(=O)(=O)N3CCCCC3)cc12	G9a block 44.7µM (no result: Lamin A splicing, ALDH1A1 block, KDM4E inh)
CCOC(=O)CN(Cc1ccccc1)S(=O)(=O)c1ccc(NC(C)=O)cc1	Lamin A splicing inconclusive, ALDH1A1 block 5.62µM
Cc1nn(C)c(C)c1S(=O)(=O)Nc1ccc2c(c1)OCO2	G9a block 50.1µM
Cc1c(NC(=S)N/N=C/c2ccc(N(C)C)cc2)c(=O)n(-c2ccccc2)n1C	ALDH1A1 block inconclusive, KDM4E inh inconclusive
